Eight compounds from PubChem BioAssay can be followed below.

Test [1] can be described thus: blockers of polyQ-driven CASP3 activation – cell-based (AID 1583). The note with it: polyglutamine-induced caspase-3 activation, cell assay; stronger effect = higher value;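 tested at 10 µM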.
A short description of test [2]: yeast 75Q aggregation reduction – 75Q-TubU reporter (AID 1593). The following applies: Yeast 75Q polyglutamine aggregation reporter.
Test [3] can be described thus: restoration of touch response, mutant HTT neurons – whole organism, C. elegans mechanosensory neurons, N-terminal huntingtin (AID 1599). The note with it: C. elegans polyQ-huntingtin mechanosensory neurons, stronger effect = higher value.
Test [4] is described as follows: blockers of cytochrome c efflux from mitochondria – biochemical, purified mitochondria (AID 1603).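 Note: mouse liver mitochondria challenged with calcium chloride; signal normalized to the plate average as 100%.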 The note with it: stronger effect = lower value.
The nature of test [5]: polyglutamine aggregate formation blockers (AID 1604). The note with it: polyglutamine-induced protein aggregation inhibition assay; stronger effect = higher value; tested at 2.5 µM.
Test [6] is described as follows: glutamate transport activators, MN-1 cells, MN-1 cell line (AID 1612).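 Note: tested at 1 µM final; 0% = mean of DMSO vehicle wells on each plate; positive means more glutamate uptake than control and negative means less.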 The following applies: MN-1 motor neuron cells, stronger effect = higher value.
A short description of test [7]: 75Q-TubH aggregate inhibition, S. cerevisiae, yeast (AID 1616). The following applies: S. cerevisiae 75Q-TubH polyglutamine aggregation suppression; stronger effect = higher value.
Test [8] can be described thus: P. berghei load reduction in hepatocytes – cell-based, HepG2, luciferase luminescence, HepG2 viability, primary screen (AID 624349).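 Note: 100% = mean of DMSO negative control wells on the same plate.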 The following applies: P. berghei liver stage in HepG2, luciferase luminescence, concentration not given here; parasite load remaining: stronger effect = lower value; viability: measured here: HepG2 viability without parasites.
A short description of test [9]: EMT-state selective cytotoxicity in co-culture – imaging, PC-3E GFP, TEM4-18 mCherry, primary screen (AID 1345086;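 active = compounds killing one labelled cell type while sparing the other, by normalised counts and ratio limits, not self-fluorescent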;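 for all read-outs here: cells exposed to compound for 72 h before imaging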;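 for red/green cell ratio (normalised): normalised mesenchymal count divided by normalised epithelial count so high means epithelial killing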). The note with it: PC-3E GFP / TEM4-18 mCherry co-culture, imaging cell counts, at 1 µM; for red/green cell ratio (normalised): actives lie on both sides.
The test system of test [10] is Aerobactin synthetase IucA (Klebsiella pneumoniae hvKP1). Briefly: IucA enzyme inhibition, primary screen, biochemical, Spectrum library (AID 1346200; call rule not given here;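 note: 100% = wells without compound and 0% = wells lacking enzyme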). The following applies: malachite green pyrophosphate, A620, at 8 µM, stronger effect = lower value.
Test [11] in a line: viability loss with induced miR-34 in A549 – imaging, A549 dox-inducible miR-34, nuclei and caspase counts, primary screen (AID 1347080;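 active = compounds whose cell count with miR-34 switched on is under 0.7 times the count with it off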). The following applies: A549 miR-34 inducible, Hoechst nuclei count, 48 h.
Test [12] can be described thus: MELAS cybrid and Rieske KO viability enhancers – cell-based, MELAS cybrids, Rieske KO mouse fibroblasts, CellTiter-Glo, primary screen (AID 1508586;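 active = mean z-score across replicates of 1.96 or higher in either the MELAS or the Rieske mutant cell line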;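 note: z relative to plate mean and SD of compound and empty wells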). The following applies: low glucose. A general note: ATP-based viability assays read luminescence as a measure of living cells.
Test [13] in a line: galactose survival enhancers in mitochondrial complex I cybrids – cell-based, galactose medium, ATP luminescence, primary screen (AID 1645843;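 active = z-score of at least 1.8 in each of two replicates, scored against plate mean and spread of sample wells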;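 note: positive z means more ATP and so rescue of galactose-driven cybrid death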). The note with it: complex I mutant cybrid cells, 72 h, stronger effect = higher value.
Test [14] can be described thus: compounds altering circadian rhythm period length – cell-based, LOPAC library, luminescence reporter (AID 2774; call rule not given here;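 note: values are relative to mean of DMSO wells on each plate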). The following applies: circadian reporter cells, at 7 µM, actives lie on both sides.
Test [15] concerns Hepatitis C virus NS3 helicase. Briefly: blockers of NS3h binding to ssDNA – biochemical, fluorescence polarization, LOPAC1280 library, primary screen (AID 687035; in the data active = inhibition above about 37%). The note with it: Purified HCV NS3 helicase, Cy5-dT15 ssDNA binding fluorescence polarization; stronger effect = higher value; concentration not given here.
Test [16] in a line: compounds altering Cy5-DNA-NS3h complex signal – biochemical, LOPAC1280, artefact control for HCV NS3 helicase inhibitor project (AID 687037; call rule not given here). The note with it: Cy5-DNA-NS3h complex fluorescence interference counterscreen. A general note: A counterscreen serves to expose hits that act by an unwanted route or on another target.
The subject of test [17] is Aerobactin synthetase IucA (Klebsiella pneumoniae, hypervirulent). In words: biochemical IucA inhibition screen of LOPAC library by absorbance (AID 1346212; call rule not given here;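 note: 100% = no compound wells and 0% = no enzyme wells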). The following applies: IucA enzyme assay, absorbance (OD) readout; stronger effect = lower value;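 tested at 8 µM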.
Test [18] can be described thus: blockers of cellular phospholipid synthesis – cell-based, LOPAC library, screen 4, primary screen (AID 1347384; call rule not given here). The note with it: animal cells, phospholipid biosynthesis inhibition screen; at 10 µM.
Test [19] deals with Mitogen-activated protein kinase 7 (Homo sapiens) (UniProt Q13164). Briefly: Gal4-ERK5 driven luciferase induction – cell-based, HTS, primary screen (AID 1508626;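 active = luciferase signal above three times the same-plate solvent-only control wells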;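 note: luciferase driven by Gal4-ERK5 fusion binding five Gal4 sites before minimal TATA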). The note with it: HeLa Gal4-ERK5 transactivation, 18 h, at 5 µM, stronger effect = higher value.
[20] abbreviates: measured here: epithelial PC-3E GFP cell survival.
Setting [21] is: measured here: mesenchymal TEM4-18 mCherry cell survival.
The mark [22] stands for this setting: measured here: relative caspase fold change +Dox/-Dox.
[23] abbreviates: measured here: total cells with miR-34 induction, stronger effect = lower value.
The mark [24] stands for this setting: measured here: total cells without miR-34 induction.

Several values for one entry are separate records, joined by “and”; a condition that tells them apart may be missing. Equal values may be shown once. For part of these data: Entries with a potency or affinity are not part of this list. Activity calls are given as the source filed them. Cut-off read from the data, not from the text of the source, unless noted: active = parasite load remaining mostly below about 12% (no sharp cut-off); inactive = mostly above about 10%.

Mitogen-activated protein kinase 7 (Homo sapiens), sequence (Q13164 whole entry, looked up, the tested form may be a part): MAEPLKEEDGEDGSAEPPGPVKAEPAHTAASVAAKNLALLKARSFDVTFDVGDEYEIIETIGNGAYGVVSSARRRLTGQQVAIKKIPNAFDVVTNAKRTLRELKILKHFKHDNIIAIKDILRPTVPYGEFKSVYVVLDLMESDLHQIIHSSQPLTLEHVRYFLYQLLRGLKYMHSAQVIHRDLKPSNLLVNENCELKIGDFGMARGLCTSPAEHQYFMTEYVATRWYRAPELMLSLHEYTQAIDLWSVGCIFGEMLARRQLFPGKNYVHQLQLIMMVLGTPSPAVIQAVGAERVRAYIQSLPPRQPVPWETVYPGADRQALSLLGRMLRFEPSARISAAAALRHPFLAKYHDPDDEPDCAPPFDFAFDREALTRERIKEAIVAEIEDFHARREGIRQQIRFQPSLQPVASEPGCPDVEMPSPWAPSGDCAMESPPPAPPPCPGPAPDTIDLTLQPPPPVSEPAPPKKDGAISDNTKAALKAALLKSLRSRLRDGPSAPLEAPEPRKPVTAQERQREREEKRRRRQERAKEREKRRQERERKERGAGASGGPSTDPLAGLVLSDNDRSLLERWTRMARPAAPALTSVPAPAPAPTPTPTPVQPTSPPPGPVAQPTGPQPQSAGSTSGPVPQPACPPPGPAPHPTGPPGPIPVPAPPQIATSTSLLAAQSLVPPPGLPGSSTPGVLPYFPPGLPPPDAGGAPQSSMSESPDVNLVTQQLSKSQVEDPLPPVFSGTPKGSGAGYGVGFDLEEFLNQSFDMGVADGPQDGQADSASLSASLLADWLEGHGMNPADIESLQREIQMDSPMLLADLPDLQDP

Broadly, the inhibition is the relative decrease from the control value, in per cent. Broadly, the viability is a read-out of living cells in per cent, often relative to untreated cells. For `CCC(C)C(=O)O[C@H]1[C@H](O)C2C(CN3CC(C)CCC3[C@@]2(C)O)C2C[C@]34O[C@]5(O)C(OC(=O)C(C)(O)CC)CC[C@@]3(C)C5C(OC(C)=O)[C@@H](OC(C)=O)C4[C@@]21O` (stereo not given in full), the inhibition in test [1] is -14%. This compound also showed a score in test [2] of 1.53. The compound also came in with a rescue above control in [3] of -1.62. The cytochrome c release ratio in test [4] amounted to 0.8. In addition, the inhibition of aggregation in test [5] came to 60.8%. This compound also yielded a glutamate uptake change in [6] of 12.6%. Besides, the aggregation suppression score in test [7] was determined as 1.64. Also, the parasite load remaining in test [8] was 35.5% (inactive). In addition, the viability in test [8] turned out to be 65.2%. Besides, the red/green cell ratio (normalised) in test [9] was 0.9 (inactive). Besides, the normalised cell number came out at 1.11 in [9] (setting [20]) and 1 in test [9] (setting [21]). Also, the activity remaining in test [10] was 105% (inactive).

`C[C@H](N)[C@H](O)c1ccccc1`: the parasite load remaining in [8] was 65.1% (inactive) and 27.2% (inactive). For the same compound, the viability in test [8] was 97.7% and 73%. Moreover, in test [9], the red/green cell ratio (normalised) was 1.19 (inactive). Moreover, the normalised cell number in [9] (setting [20]) stood at 0.91; in [9] (setting [21]) it was 1.08. Besides, the fold change is 0.856 (inactive) and 0.884 (inactive) in [11] (stronger effect = lower value); 0.745 and 1.02 in [11] (setting [22]). Also, the cell count in test [11] (setting [23]) was 11600 and 9670; in [11] (setting [24]), 13500 and 10900. Further, the z-score in test [12] (MELAS cybrid survival, CellTiter-Glo 48 h, stronger effect = higher value) was -0.606 (inactive); in [12] (Rieske KO mouse fibroblast survival, CellTiter-Glo 72 h), -1.57; in test [13], -0.235 (inactive).

`C=C(C)C1CNC(C(=O)O)C1CC(=O)O` (stereo not given): in [8], the parasite load remaining is 103% (inactive) and the viability was 86.2%. Moreover, the red/green cell ratio (normalised) in test [9] is 0.79 (inactive). Moreover, the normalised cell number in [9] (setting [20]) worked out at 0.92. In test [9] (setting [21]), the normalised cell number worked out at 0.73. Also, the activity remaining in test [10] is 96.1% (inactive).

As for `CC1=C2CCC3C(CC[C@]4(C)C(=O)CCC34)[C@@]2(C)CCC1=O` (stereo not given in full), in [8], the parasite load remaining was 48.4% (inactive) and the viability stood at 85.7%. Further, the red/green cell ratio (normalised) in test [9] is 0.88 (inactive). In test [9] (setting [20]), this compound registered a normalised cell number of 1.27. Further, the normalised cell number in test [9] (setting [21]) amounted to 1.12. Besides, the activity remaining in test [10] is 104% (inactive).

Regarding `CC(=O)O[C@@H]1CC[C@]2(C)C3CC[C@]4(C)C(=O)CCC4C3CC[C@H]2C1` (stereo not given in full), in [8], the parasite load remaining was 51% (inactive) and the viability was 94%. For the same compound, the red/green cell ratio (normalised) in test [9] was 1.18 (inactive). In test [9] (setting [20]), this compound came in with a normalised cell number of 0.95. In test [9] (setting [21]), this compound registered a normalised cell number of 1.12. For the same compound, the activity remaining in [10] is 99.4% (inactive).

What is called remaining activity is the signal under treatment as a percentage of the control signal. Turning to `CS(=N)(=O)CC[C@H](N)C(=O)O` (stereo not given in full), the period change in test [14] is -0.08 h (inactive). Moreover, the parasite load remaining in test [8] is 18.6% (inactive) and 51.3% (inactive). Also, in test [8], the viability was 102% and 77.3%. In addition, the inhibition in test [15] is -3% (inactive). Also, the fluorescence ratio (interference) in [16] was 1 (inactive). For the same compound, the red/green cell ratio (normalised) in test [9] is 0.94 (inactive). Also, the normalised cell number was determined as 1.08 in test [9] (setting [20]) and 1.02 in test [9] (setting [21]). Further, the remaining activity in [17] is 115% (inactive). Further, the fold change is 1.04 (inactive) and 0.811 (inactive) in test [11] (stronger effect = lower value); 0.701 and 1.11 in test [11] (setting [22]). Also, the cell count in test [11] (setting [23]) was 10400 and 8780; in test [11] (setting [24]), 9920 and 10800. Besides, the outcome in test [18] was inactive. In test [13], the z-score was 0.45 (inactive).

Take `C[C@]12CCC3[C@@H](CC[C@@]45O[C@@H]4C(O)=C(C#N)C[C@]35C)C1CC[C@@H]2O` (stereo not given in full): the red/green cell ratio (normalised) in [9] is 0.77 (inactive). Besides, the normalised cell number in test [9] (setting [20]) was 1.16; in test [9] (setting [21]) it was 0.89. Moreover, the fold change in [11] (stronger effect = lower value) is 1 (inactive); in test [11] (setting [22]), 0.592. Besides, the cell count in [11] (setting [23]) was determined as 8890; in [11] (setting [24]), 8870.

As to `COC(=O)C(c1ccccc1)C1CCCCN1` (stereo not given), in test [8], the parasite load remaining is 51.8% (inactive). Moreover, the viability in [8] was found to be 106%. Moreover, in test [9], the red/green cell ratio (normalised) was 0.97 (inactive). The normalised cell number in [9] (setting [20]) is 1.07; in test [9] (setting [21]), 1.04. The fold change in test [11] (stronger effect = lower value) was 0.909 (inactive); in test [11] (setting [22]), 3.99. Moreover, the cell count in test [11] (setting [23]) turned out to be 12600; in test [11] (setting [24]) it was 13900. Besides, in test [19], the luciferase signal is 44 AU (inactive).
